The whole screen tested about 320,000 compounds, of which about 820 (0.26%) were called active. Shown is part of a subset that was picked to be rich in actives. Values without a mark were called inactive.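 How the source made its calls: active means activation above the mean activation of all tested compounds plus 3 SD, per screening run (cut at about 20% in these data); inactive means the rest.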
Biological target: Vasopressin V1a receptor (Homo sapiens) (UniProt P37288)
Assay: agonists of human V1a receptor, primary screen, counter-screen for OXTR agonist project, fluorescence, CHO-V1R cells (AID 2797);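 further: signal is peak over basal fluorescence ratio across a 100 second FLIPR read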
Conditions: Fluo-8 calcium fluorescence, agonist mode, at 3 µM, active compounds read high, 0% DMSO, 100% 3 nM vasopressin

Sequence of Vasopressin V1a receptor (Homo sapiens) (P37288 whole entry, looked up): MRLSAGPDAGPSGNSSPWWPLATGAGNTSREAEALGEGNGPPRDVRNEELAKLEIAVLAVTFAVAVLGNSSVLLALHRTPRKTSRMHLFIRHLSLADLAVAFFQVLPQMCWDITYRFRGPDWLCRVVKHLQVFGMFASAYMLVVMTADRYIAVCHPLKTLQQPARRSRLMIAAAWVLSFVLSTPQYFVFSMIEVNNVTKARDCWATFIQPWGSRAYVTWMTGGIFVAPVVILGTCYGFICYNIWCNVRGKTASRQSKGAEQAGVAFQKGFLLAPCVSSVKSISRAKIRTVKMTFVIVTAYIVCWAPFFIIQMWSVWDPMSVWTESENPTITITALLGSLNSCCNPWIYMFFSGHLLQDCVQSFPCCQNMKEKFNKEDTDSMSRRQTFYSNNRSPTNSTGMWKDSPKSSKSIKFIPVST

Row | SMILES | activation
1 | Cc1cc2nc3c(=O)n(Cc4ccccc4)c(=O)[nH]c3nc2cc1N | 73.4% (active)
2 | Cc1cccc(C(=O)OC(C)CN2CCCC2)c1 (stereo not given) | -0.62%
3 | Cc1cccc(-c2nc3ccccc3c(=O)n2NC(=O)Cc2ccc(Cl)cc2)c1 | 4.01%
4 | CC(C)C(=O)Nc1cccc(NC(=S)NC(=O)C(c2ccccc2)c2ccccc2)c1 | 6.96%
5 | CCOc1ccc(C2NC(=S)NC3=C2CCc2ccccc23)cc1 (stereo not given) | 0.4%
6 | Cc1cc2c(=O)n(CC(=O)NCC(=O)Nc3ccc(C(C)C)cc3)cnc2s1 | 0.52%
7 | S=C(NCC1COc2ccccc2O1)Nc1ccc(Br)cc1 (stereo not given) | 5.7%
8 | OCCN(Cc1ccccc1)Cc1ccc(Cl)cc1 | 0.58%
9 | Cc1cc(NC(=O)CCC(=O)N(CC(=O)NCC2CCCO2)c2ccccc2)no1 (stereo not given) | -0.14%
10 | O=C(O)C1CCCN1C1=NS(=O)(=O)c2ccccc21 (stereo not given) | -0.02%
11 | O=C(NC(=S)Nc1ccccc1N1CCCCC1)c1ccc(F)cc1 | -0.81%
12 | CCc1noc(C)c1C(=O)NNC(=O)c1ccc(F)cc1 | 0.87%
13 | Cc1cc(C)cc(OCC(=O)NC(C)c2ccccc2)c1 (stereo not given) | -1.15%
14 | COc1ccc(N(C(=O)c2ccc(C)cc2)S(=O)(=O)c2cccs2)cc1 | 0.59%
15 | Cc1ccc(C)c(CN2CCC(CNC(=O)Nc3ccc(C)c(F)c3)CC2)c1 | 4.31%
16 | CN1/C(=C\C=C2\N=C(c3ccc(F)cc3)OC2=O)C(C)(C)c2ccccc21 | 2.99%
17 | CCN1/C(=C\c2ccc3ccccc3[n+]2CC)Sc2cc(C)ccc21 | 20.7% (active)
18 | COc1ccc(CCNC(=O)CSc2nc(-c3ccc(OC)c(OC)c3)ccc2C#N)cc1 | -0.68%
19 | CCNC(=S)NNC(=O)Cc1ccccc1 | -0.19%
20 | O=C(COc1ccc(Cl)cc1)NC(=S)Nc1ccccc1N1CCOCC1 | 3.48%
21 | Cc1nc(C(=O)NCc2ccccc2)sc1C1(C)CC(c2cccnc2)=NO1 (stereo not given) | 33.9% (active)
22 | CCOC(=O)C1=C(NC(=S)NC(=O)c2ccccc2)c2ccccc2CC1(C)C | 29.8% (active)
23 | CCC(C)NC(=O)N[C@@H](CCSC)C(=O)O (stereo not given in full) | 0.54%
24 | O=C(CCCN1CCc2[nH]c3ccc(F)cc3c2C1)c1ccc(F)cc1 | 23% (active)
25 | Fc1ccc(COc2ccc(-c3nnco3)cc2)cc1 | 0.56%
26 | O=C(CCCN=C1NS(=O)(=O)c2ccccc21)OCC(=O)c1ccc(F)c(F)c1 | 22.6% (active)
27 | CCOC(=O)Cc1c(C)nc2c(C#N)c(C)nn2c1C | -0.1%
28 | COc1ccc2c(c1)C(=O)Nc1cc(Cl)ccc1N2 | 3.78%
29 | O=C(NCC(=O)N1CCC2(CC1)NCCc1[nH]cnc12)c1ccc(Br)cc1 | -0.07%
30 | CCCCc1nc2cc(C(=O)NCCc3cnn(C)c3)ccc2o1 | 1.32%

Source: PubChem BioAssay AID2797 (The Scripps Research Institute Molecular Screening Center, 2010)
